The full data set covers some 7,900 targets. This sample favours those with a hit. About 0.6% of all pairs of compound and target were hits. A number with no mark means an inactive call.
Assays:
Assay in all cases: log2 fold change, soluble protein after heating vs DMSO (PISA); higher = thermal stabilisation; K562 cells, 10 uM, 30 min; active = over 0.2 and 3.5 SD of the protein, either way, in both replicates (recomputed)
erlotinib = compound: C#Cc1cccc(Nc2ncnc3cc(OCCOC)c(OCCOC)cc23)c1 [erlotinib]
Procedure, shortened: (§1)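 For each measurement, 10 μM compound was applied for 30 min to K562 cells at 2×10^6 cells/mL. Aliquots were heated for 3 min across 48°C-58°C, pooled, and extracted in PBS with 0.5% NP-40 at 4°C; the supernatant after 21,000xg for 90 min was soluble protein. This was quantified by TMTpro 16plex LC-MS/MS with channel sums equalised, and thermal stability was reported relative to control samples from duplicates, on a log2 fold-change scale.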

[1] = compound: C/C(=N\NC(=O)C1=CC(=CC=C1)S(=O)(=O)N2CCOCC2)/C3=C(C=CC(=C3)Cl)O
Procedure, shortened: as §1

[2] = compound: C1=CC(=C(C=C1Cl)C2=NC3=NC=CN=C3C(=N2)NC4=CC=NC=C4)F
Procedure, shortened: as §1

[3] = compound: C1=CC(=CC=C1C2=NC3=C(N2)C=C(C=C3)C(=O)N)OC4=CC=C(C=C4)Cl
Procedure, shortened: as §1

[4] = compound: C1=CC2=C(C=CC(=C2)/C=C\3/C(=O)NC(=NCC4=CC=CS4)S3)N=C1
Procedure, shortened: as §1

[5] = compound: C1=CC2=NC=CN=C2C=C1/C=C/3\C(=O)NC(=O)S3
Procedure, shortened: as §1

[6] = compound: C1=CC=C(C=C1)C2=NC(=C(N2)C3=CC=NC=C3)C4=CC(=C(C=C4)Cl)O
Procedure, shortened: as §1

[7] = compound: C1=CC=C2C(=C1)C3=NNC4=CC=CC(=C43)C2=O
Procedure, shortened: as §1

[8] = compound: C1CCN(C1)C(=O)NC2=CC=CC(=C2)NC3=NC=C(C(=N3)NCCC4=CN=CN4)Br
Procedure, shortened: as §1

[9] = compound: C1CN(CCC1(CC2=CC=C(C=C2)Cl)N)C3=NC=NC4=C3C=CN4
Procedure, shortened: as §1

IRAK-1-4 Inhibitor I = compound: C1COCCN1CCN2C3=CC=CC=C3N=C2NC(=O)C4=CC(=CC=C4)[N+](=O)[O-] [IRAK-1-4 Inhibitor I]
Procedure, shortened: as §1

ibrutinib = compound: C=CC(=O)N1CCC[C@@H](n2nc(-c3ccc(Oc4ccccc4)cc3)c3c(N)ncnc32)C1 [ibrutinib]
Procedure, shortened: as §1

[10] = compound: CC(=O)c1cnc2ccc(-c3cc(Cl)c(O)c(Cl)c3)nc2c1N[C@H]1CC[C@H](CN(C)C)CC1
Procedure, shortened: as §1

ralimetinib = compound: CC(C)(C)Cn1c(N)nc2ccc(-c3[nH]c(C(C)(C)C)nc3-c3ccc(F)cc3)nc21 [ralimetinib]
Procedure, shortened: as §1

[11] = compound: CC(C)(O)CC(=O)NCCn1ccc2ncnc(Nc3ccc(Oc4cccc(C(F)(F)F)c4)c(Cl)c3)c21
Procedure, shortened: as §1

[12] = compound: CC(C)C1=C2N=C(C=C(N2N=C1)NCC3=CC=CC=C3)NCCCCCCN
Procedure, shortened: as §1

[13] = compound: CC(C)C[C@@H](C=O)NC(=O)[C@H](CC(C)C)NC(=O)[C@H](CC(C)C)NC(=O)OCc1ccccc1
Procedure, shortened: as §1

pinometostat = compound: CC(C)N(C[C@H]1O[C@@H](n2cnc3c(N)ncnc32)[C@H](O)[C@@H]1O)[C@H]1C[C@@H](CCc2nc3cc(C(C)(C)C)ccc3[nH]2)C1 [pinometostat]
Procedure, shortened: as §1

[14] = compound: CC1=C(C(CC(=O)N1)C2=CC=C(C=C2)C(F)(F)F)C(=O)NC3=C(C=C4C(=C3)C=NN4)F
Procedure, shortened: as §1

[15] = compound: CC1=C(C2=C(C=C1)C(=O)C3=CC=CC=C3N2CCCN)C
Procedure, shortened: as §1

Chain of UniProt Q66K14 (Q66K14 whole entry, looked up): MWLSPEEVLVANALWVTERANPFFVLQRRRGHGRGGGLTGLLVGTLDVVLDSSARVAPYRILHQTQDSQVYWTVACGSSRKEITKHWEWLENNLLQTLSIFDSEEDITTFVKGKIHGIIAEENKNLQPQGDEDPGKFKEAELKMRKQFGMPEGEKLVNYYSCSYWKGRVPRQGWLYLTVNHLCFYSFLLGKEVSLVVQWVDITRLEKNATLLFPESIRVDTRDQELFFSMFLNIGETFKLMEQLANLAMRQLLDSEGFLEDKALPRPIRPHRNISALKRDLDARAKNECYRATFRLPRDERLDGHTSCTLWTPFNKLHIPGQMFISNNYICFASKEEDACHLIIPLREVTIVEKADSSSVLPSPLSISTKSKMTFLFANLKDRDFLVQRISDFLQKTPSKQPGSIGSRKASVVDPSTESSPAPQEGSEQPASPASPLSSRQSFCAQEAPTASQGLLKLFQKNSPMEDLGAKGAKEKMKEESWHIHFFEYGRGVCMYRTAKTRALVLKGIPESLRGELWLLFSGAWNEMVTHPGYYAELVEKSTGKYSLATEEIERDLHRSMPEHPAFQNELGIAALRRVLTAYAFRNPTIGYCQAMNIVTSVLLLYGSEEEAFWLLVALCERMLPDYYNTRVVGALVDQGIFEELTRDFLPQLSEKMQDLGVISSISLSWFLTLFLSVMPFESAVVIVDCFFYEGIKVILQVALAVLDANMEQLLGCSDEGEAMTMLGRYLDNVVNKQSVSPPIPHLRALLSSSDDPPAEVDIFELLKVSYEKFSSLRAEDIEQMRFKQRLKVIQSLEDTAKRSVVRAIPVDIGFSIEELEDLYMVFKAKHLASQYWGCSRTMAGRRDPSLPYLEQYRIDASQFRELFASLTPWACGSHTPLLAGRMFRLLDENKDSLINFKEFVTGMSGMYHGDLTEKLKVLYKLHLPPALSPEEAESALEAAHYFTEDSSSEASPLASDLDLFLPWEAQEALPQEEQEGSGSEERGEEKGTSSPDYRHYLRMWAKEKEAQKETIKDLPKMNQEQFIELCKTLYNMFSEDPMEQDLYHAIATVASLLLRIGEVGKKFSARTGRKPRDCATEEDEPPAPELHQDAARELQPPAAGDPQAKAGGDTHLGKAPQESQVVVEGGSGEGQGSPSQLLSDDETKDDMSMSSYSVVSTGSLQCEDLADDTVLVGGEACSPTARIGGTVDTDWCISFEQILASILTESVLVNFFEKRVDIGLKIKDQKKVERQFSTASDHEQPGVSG
Chain of UniProt P02786 (P02786 whole entry, looked up): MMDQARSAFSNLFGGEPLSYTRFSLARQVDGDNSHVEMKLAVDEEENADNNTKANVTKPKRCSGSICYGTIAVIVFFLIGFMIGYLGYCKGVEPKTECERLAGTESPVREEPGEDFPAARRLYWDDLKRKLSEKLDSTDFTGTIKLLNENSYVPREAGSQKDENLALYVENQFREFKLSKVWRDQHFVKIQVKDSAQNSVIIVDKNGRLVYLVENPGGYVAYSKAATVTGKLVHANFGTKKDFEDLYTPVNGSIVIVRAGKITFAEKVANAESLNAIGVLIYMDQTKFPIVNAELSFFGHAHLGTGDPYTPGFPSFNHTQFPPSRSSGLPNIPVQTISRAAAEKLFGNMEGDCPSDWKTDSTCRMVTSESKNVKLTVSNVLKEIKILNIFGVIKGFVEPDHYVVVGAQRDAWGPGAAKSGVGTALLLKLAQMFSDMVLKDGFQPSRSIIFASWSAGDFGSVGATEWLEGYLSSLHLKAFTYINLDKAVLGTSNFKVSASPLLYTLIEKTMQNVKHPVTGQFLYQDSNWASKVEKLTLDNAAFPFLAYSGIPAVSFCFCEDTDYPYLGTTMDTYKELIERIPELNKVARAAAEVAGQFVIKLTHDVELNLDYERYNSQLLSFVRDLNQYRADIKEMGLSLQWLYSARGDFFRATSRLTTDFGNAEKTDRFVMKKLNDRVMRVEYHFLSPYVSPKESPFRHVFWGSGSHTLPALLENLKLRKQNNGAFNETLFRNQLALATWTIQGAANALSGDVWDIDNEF
Chain of UniProt P78382 (P78382 whole entry, looked up): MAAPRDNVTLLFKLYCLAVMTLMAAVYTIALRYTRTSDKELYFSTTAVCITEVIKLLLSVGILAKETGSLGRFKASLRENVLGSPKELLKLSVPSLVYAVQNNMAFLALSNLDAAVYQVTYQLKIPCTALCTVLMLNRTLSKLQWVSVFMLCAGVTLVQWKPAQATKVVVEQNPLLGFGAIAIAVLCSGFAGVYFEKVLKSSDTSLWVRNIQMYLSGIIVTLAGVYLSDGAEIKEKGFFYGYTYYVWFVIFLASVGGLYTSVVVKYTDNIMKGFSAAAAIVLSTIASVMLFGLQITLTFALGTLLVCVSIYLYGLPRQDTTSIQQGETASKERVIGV
Chain of UniProt Q7L7X3 (Q7L7X3 whole entry, looked up): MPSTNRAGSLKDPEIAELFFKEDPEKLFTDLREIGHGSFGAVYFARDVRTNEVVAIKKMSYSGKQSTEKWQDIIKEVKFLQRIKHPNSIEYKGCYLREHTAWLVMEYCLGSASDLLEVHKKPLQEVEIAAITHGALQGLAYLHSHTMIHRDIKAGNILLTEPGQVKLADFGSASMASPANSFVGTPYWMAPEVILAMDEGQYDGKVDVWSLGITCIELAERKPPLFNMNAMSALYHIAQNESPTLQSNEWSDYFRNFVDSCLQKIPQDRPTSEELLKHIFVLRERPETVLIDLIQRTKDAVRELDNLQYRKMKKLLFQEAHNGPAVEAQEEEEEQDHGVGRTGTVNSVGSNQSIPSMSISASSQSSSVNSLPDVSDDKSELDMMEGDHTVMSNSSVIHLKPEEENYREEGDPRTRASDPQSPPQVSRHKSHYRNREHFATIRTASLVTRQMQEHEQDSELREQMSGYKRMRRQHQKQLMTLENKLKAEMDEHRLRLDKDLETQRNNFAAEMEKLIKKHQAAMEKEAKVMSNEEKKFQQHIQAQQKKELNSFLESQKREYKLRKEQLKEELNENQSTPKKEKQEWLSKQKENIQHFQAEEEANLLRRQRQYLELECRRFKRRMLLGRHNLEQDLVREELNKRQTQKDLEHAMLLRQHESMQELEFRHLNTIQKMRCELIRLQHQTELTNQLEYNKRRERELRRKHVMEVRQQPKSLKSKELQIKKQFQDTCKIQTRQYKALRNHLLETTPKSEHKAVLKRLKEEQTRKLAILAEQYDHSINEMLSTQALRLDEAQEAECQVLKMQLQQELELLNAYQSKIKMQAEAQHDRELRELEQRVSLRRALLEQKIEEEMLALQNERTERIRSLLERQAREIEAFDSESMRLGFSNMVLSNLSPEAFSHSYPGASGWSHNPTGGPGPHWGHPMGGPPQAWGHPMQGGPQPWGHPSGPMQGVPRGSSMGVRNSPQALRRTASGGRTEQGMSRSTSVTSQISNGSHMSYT
Chain of UniProt Q9UNL2 (Q9UNL2 whole entry, looked up): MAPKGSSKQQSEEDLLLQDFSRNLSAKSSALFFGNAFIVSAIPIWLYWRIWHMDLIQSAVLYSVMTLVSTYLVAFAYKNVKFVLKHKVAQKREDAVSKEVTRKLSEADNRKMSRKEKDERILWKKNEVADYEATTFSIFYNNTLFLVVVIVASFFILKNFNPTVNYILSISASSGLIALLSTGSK
Chain of UniProt Q15796 (Q15796 whole entry, looked up): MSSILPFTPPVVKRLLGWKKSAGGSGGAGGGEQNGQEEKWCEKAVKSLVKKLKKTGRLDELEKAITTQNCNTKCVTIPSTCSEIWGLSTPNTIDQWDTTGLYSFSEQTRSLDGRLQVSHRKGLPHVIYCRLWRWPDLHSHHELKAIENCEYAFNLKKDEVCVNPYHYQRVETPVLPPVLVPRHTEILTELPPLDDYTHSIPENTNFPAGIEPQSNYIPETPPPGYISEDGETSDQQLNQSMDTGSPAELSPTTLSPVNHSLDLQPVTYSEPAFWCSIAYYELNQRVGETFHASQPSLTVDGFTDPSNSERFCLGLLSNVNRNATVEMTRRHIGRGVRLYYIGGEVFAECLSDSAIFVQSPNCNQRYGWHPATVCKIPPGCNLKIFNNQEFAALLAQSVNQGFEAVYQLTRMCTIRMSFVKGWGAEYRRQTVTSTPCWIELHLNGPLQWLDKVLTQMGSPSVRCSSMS
Chain of UniProt Q93075 (Q93075 whole entry, looked up): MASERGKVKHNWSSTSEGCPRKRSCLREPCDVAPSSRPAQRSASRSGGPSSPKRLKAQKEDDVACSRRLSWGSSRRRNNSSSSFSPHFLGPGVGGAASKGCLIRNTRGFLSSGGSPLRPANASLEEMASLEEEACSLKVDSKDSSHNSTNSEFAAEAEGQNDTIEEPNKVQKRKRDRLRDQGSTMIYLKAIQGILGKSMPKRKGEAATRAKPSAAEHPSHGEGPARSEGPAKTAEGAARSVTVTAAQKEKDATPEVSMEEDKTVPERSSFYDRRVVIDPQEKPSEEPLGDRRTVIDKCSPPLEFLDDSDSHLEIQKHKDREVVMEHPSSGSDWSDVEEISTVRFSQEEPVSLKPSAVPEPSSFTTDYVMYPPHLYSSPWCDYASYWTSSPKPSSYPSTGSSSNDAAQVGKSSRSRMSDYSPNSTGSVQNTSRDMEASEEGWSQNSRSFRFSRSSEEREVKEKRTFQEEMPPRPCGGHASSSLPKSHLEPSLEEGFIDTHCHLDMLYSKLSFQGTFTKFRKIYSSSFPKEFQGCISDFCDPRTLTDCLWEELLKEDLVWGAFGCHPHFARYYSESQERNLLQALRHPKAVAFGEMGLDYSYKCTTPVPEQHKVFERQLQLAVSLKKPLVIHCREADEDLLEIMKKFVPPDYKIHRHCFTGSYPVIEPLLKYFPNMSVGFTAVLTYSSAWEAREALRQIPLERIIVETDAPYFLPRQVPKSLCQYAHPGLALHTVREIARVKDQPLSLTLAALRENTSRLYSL
Chain of UniProt Q16629 (Q16629 whole entry, looked up): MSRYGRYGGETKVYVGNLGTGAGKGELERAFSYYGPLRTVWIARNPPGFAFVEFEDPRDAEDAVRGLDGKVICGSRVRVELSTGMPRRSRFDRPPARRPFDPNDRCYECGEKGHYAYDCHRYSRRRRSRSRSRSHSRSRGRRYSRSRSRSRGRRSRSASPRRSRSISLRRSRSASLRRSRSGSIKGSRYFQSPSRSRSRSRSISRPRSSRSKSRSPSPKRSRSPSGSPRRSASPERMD

Target	log2 fold change (erlotinib)	log2 fold change [1]	log2 fold change [2]	log2 fold change [3]	log2 fold change [4]	log2 fold change [5]	log2 fold change [6]	log2 fold change [7]	log2 fold change [8]	log2 fold change [9]	log2 fold change (IRAK-1-4 Inhibitor I)	log2 fold change (ibrutinib)	log2 fold change [10]	log2 fold change (ralimetinib)	log2 fold change [11]	log2 fold change [12]	log2 fold change [13]	log2 fold change (pinometostat)	log2 fold change [14]	log2 fold change [15]
SLC27A1 (UniProt Q6PCB7)	-0.003	-0.053	0.055	-0.008	0.061	0	0.016	0.012	-0.411 (active)	-0.064	0.052	0.064	-0.05	0.001	0.117	-0.035	-0.04	-0.034	0.195	0.04
SSR3 isoform 2 (UniProt Q9UNL2)	0.019	0.054	-0.013	-0.003	-0.187	0.037	0.006	0.028	-0.119	-0.011	0.158	0.029	0.132	0.06	0.031	0.01	-0.049	-0.134	0.036	-0.022
TBC1D9B (UniProt Q66K14)	0.07	0.001	-0.087	0.072	0.151	-0.092	-0.011	0.021	-0.055	-0.058	0.038	0.079	-0.075	0.071	0.103	-0.133	0.032	0.051	0.02	-0.042
TAOK1 (UniProt Q7L7X3)	0.006	0.045	-0.027	0.09	-0.033	0.009	-0.009	-0.007	-0.005	-0.01	0.011	-0.057	-0.827 (active)	0.062	0.009	-0.031	0.018	-0.052	0.011	0.05
TIMM10B (UniProt Q9Y5J6)	0.299	0.135	0.191	-0.189	0.216	0.048	0.042	0.543	-0.143	-0.051		-0.008	-0.231	0	-0.07	-0.197	-0.126		0.017	0.089
SRSF6 (UniProt Q13247)	0.084	0.096	-0.072	0.062	-0.325	0.079		-0.251	0.09	-0.154	-0.082	-0.072	-0.167		0.234	-0.086		0.116	0.003	-0.744
TBC1D20 isoform 3 (UniProt Q96BZ9)	0.022	0.195	0.094	0.083	0.047	-0.015	-0.048	-0.048			0.02	0.004	-0.124	-0.104	-0.087	-0.099	-0.017	0	-0.061	
TATDN2 (UniProt Q93075)	0.071	-0.062	-0.016	-0.013	0.043	-0.052		0.003	-0.121	0.06	-0.006	0.072	-0.402 (active)		0.102	0.058		0.047	-0.023	-0.218
SMARCA4 (UniProt P51532)	0.02	0.073	0.032	0.102	0.035	-0.001	-0.096	-0.124			-0.155	-0.136	-0.056	0.255	0.027	-0.397	0.16	0.193		
SRSF7 (UniProt Q16629)	0.083	-0.043	-0.292	0.063	-0.154	-0.032	-0.135	-0.037	0.084	-0.063	-0.112	0.128	-0.288	0.098	0.24	0.032	0.084	0.128	0.053	-0.266
SLC35F6 (UniProt Q8N357)	0.12	-0.078	-0.008	-0.067	-0.013	-0.047	0.417 (active)	-0.024	-0.057	0.122		-0.002	-0.016	-0.18	0.061	-0.22	0.319		-0.177	0.078
SLC35A1 (UniProt P78382)	0.014	-0.126	0.05	-0.008	0.082	-0.017	-0.043	-0.061	-0.052	0.077	-0.057	0.119	-0.027	-0.049	-0.056	0.066	0.007	-0.055	0.059	0.138
TBK1 (UniProt Q9UHD2)	-0.042	0.009	0.003	-0.048	0.044	0.026	-0.082	0.009	0.029	-0.105	-0.046	-0.019	-0.162	0.024	-0.067	-0.208	0.046	0.087	0.028	-0.091
SNX11 (UniProt Q9Y5W9)	0.034	-0.029	0.035	0.037	-0.048	-0.028	-0.035	-0.042	-0.079	0.071	0.069	0.13	-0.062	-0.001	0.085	-0.218	0.043	-0.067	0.134	-0.101
TFB2M (UniProt Q9H5Q4)	0.007	0.094	0.037	-0.043	0.016	0.019	-0.022	-0.019	0.002	0.007	0.037	-0.029	-0.013	-0.085	-0.136	-0.08	0.02	0.012	-0.03	0.005
SMAD2 (UniProt Q15796)	0.061	0.087	-0.065	0.04	0.069	-0.004	-0.05	-0.045	-0.034	0.019	-0.145	0.05	-0.091	-0.069	-0.088	-0.015	0.124	-0.125	-0.192	0.079
TFRC (UniProt P02786)	0.002	0.017	0.022	0.006	0.037	0.027	0.023	-0.011	0.006	0.055	0.058	0.026	-0.023	-0.005	0.001	-0.032	-0.005	-0.02	0.001	-0.03

From the supplement of paper PMC10849652
